Bioassay records: PubChem BioAssay, National Center for Advancing Translational Sciences (NCATS)
Only some compounds are listed: those with a hit (about 5% of all), similar ones and a draw of the others.
Vaccinia Venus = inhibitors of vaccinia virus (Venus reporter). Vaccinia virus Venus reporter expression, fluorescence. Potency, µM (top dose mostly 36.5 µM), inactives show top-dose activity change, negative = inhibition, most hits filed as inhibitors. 330,000 compounds, 0.46% hits; calls by dose curve; tested in A549 cells; also: potency is read from the fitted curve at half-maximal effect; nearly all actives have a fitted effect of over 30% in size
HCMV antiviral = inhibitors of human cytomegalovirus; HFF cells, HCMV-luciferase reporter, 72 h; stronger effect = lower value; 410,000 compounds, 4.5% hits; activity change, negative = inhibition, % at 57.5 µM; in the data active = activity change below about -60%; inconclusive = no clear call, values can overlap the other calls; inactive = above about -39%
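Steps: HFFs plated, 16 h 37C; compounds added; HCMV-luciferase added to MOI 1 PFU/cell; 72 h 37C; OneGlo reagent, 5 min room temperature; luminescence read, normalized to controls.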
VACV mCherry inh = vaccinia inhibition (mCherry reporter); Potency, µM (series often up to 36.5 µM), without a hit: top-dose activity change, negative = inhibition, hits mostly inhibitors; 310,000 compounds, 0.63% hits; Vaccinia virus mCherry reporter infection, fluorescence; AID 720579; calls by dose curve; tested in A549 cells; also: potency is read from the fitted curve at half-maximal effect; nearly all actives have a fitted effect of over 35% in size
LmPK inh = LmPK (Leishmania mexicana) enzyme inhibition; purified LmPK, Kinase-Glo ATP luminescence, 1 h; Potency, µM (titrated, usually from 57.5 µM), without a hit: at the highest dose activity change, negative = inhibition, most hits filed as inhibitors; 290,000 compounds, 0.37% hits; also: potency is read from the fitted curve at half-maximal effect
Target sequence (Q27686 whole entry, looked up): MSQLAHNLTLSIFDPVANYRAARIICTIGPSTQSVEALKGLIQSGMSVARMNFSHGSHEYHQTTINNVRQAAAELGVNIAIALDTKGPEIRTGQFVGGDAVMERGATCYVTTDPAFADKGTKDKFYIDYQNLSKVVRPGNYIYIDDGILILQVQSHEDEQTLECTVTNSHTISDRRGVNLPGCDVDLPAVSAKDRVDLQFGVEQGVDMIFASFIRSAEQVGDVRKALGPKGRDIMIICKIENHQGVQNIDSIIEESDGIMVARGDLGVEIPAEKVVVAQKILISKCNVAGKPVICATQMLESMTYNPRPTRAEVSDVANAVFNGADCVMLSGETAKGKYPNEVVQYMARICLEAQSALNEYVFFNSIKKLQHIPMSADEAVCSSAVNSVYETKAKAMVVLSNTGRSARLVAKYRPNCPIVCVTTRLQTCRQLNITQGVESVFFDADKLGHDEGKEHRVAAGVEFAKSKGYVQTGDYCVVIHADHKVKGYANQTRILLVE
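Purified LmPK (0.1 nM) with 0.5 mM PEP and 0.1 mM ADP in imidazole buffer pH 7.2 with MgCl2/KCl, 1 h at room temperature. ATP formed was read by luciferase luminescence and normalized to no-enzyme and uninhibited controls.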
TbPYK inhibitor = inhibitors of Trypanosoma brucei pyruvate kinase; 410,000 compounds, 0.12% hits; TbPYK enzyme, Kinase-Glo Plus ATP luminescence, 45 min; Potency, µM (doses to about 76.8 µM), for the others: at the top dose activity, negative = inhibition, hits mostly inhibitors; Q57TT1; also: potency is read from the fitted curve at half-maximal effect; nearly all actives have a fitted effect of over 50% in size
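Glycolytic pyruvate kinase of T. brucei was incubated with substrate, test compound and 130 uM ADP for 45 minutes at room temperature. Luminescent Kinase-Glo Plus signal was measured after 10 minutes.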
An asterisk follows results filed as active; i = inactive; ? = inconclusive; . = not tested or not shown; ! = a repeat was not active. Unless noted, calls follow the shape of the dose curve; as a rule, active = well fitted curve in the direction sought with a large enough effect; inconclusive = small, poorly fitted or top-dose-only effect, or another doubt; inactive = no such curve, though single readings can be large; an effect the other way counts as inactive or inconclusive. % is scaled to controls: 0 for no effect and ±100 for the full control effect.

SMILES	Vaccinia Venus	HCMV antiviral	VACV mCherry inh	LmPK inh	TbPYK inhibitor
C=CC[C@H](CC(=O)N(CCO)Cc1ccccc1)C(=O)N[C@@H](COC(=O)[C@@H](CC=C)Cc1ccc(F)cc1)Cc1c[nH]c2ccccc12	10µM*	31.6	11.2µM*	.	2.8%
C[N+]1(C)CCC(OC(=O)C(O)(c2ccccc2)C2CCCC2)C1 (stereo not given)	-2.4%	-89.5*	-21.2%	.	-11.1%
Cc1cc(S(=O)(=O)N2CC(=O)N(CCc3ccccc3)C(=O)C2)ccc1F	-8.5%	-89.3*	-12.2%	2.1%	-2.8%
CC(C)C[C@H]1CN=C(Nc2ccccc2)N1CCCC1CCCCC1	-18.2%	?	-3.6%	-3.1%	-0.1%
Cc1cccc(N2CCN(C(=O)CNC(=O)Cc3ccccc3)CC2)c1C	.	-19.1	.	.	-0.9%
O=C(CCS(=O)(=O)c1ccc(F)cc1)Nc1nnc(-c2cccs2)o1	12.6µM*	-4.5	?	.	10.4%
COC(=O)COc1cccc(NC(=O)c2ccc(Cl)cc2)c1	-6.6%	2.6	3.4%	-0.5%	-15.3%
C=CCn1c(-c2oc3nc(-c4ccccc4)cc(-c4ccccc4)c3c2N)n[nH]c1=S	6.1%	-38.1	i	2.3%	-4.7%
Cc1ccc(N2CC(C(=O)NC3CCCCCC3)CC2=O)cc1 (stereo not given)	-7.1%	-63.5*	-1.4%	.	-0.5%
COc1cc(OC)c(OC)cc1/C=N/Nc1ncnc2c1[nH]c1ccccc12	-5.7%	-6.9	i	-2.5%	-1.5%
O=C(CSc1nc(=O)n(Cc2ccncc2)c2c1CCC2)Nc1ccccc1	-20.7%	8.2	i	.	1.6%
COc1ccc(-c2noc(-c3ccc(N4CCOCC4)c([N+](=O)[O-])c3)n2)cc1	-7.4%	-5.4	-5.2%	.	3.1%
C=CC[C@H](CC(=O)N(CCO)Cc1ccccc1)C(=O)N[C@@H](COC(=O)[C@H](CC=C)CC(=O)OC(C)(C)C)Cc1c[nH]c2ccccc12	?	52.7	?	.	-0.8%
Cc1c(C)n(Cc2ccccc2)c2ncnc(Cl)c12	.	-88.3*	.	3.2%	0.3%
COc1ccc(-n2ncc(N(C)n3cccc3)c(Cl)c2=O)cc1	-1.9%	79.1	.	2.1%	-1.5%
Nc1ccn(C2OC(CO)C(O)C2O)c(=O)n1 (stereo not given)	-25.5%	.	0.0891µM*!	.	.
O=C(CNC(=O)c1cccc(F)c1)N/N=C/c1cccs1	.	-62.2*	.	7.0%	-3.6%
Cc1ccc(CN2CC(C(=O)Nc3ccc(C)c(S(=O)(=O)N4CCCCC4)c3)CC2=O)cc1 (stereo not given)	?	-66.1*	?	.	0.0%
COC(=O)CCS(=O)(=O)c1nc(-c2ccccc2)cc(C(F)(F)F)n1	.	.	.	-1.0%	-3.6%
O=C(COc1cccc2c1CCNC2=O)Nc1ccc(F)cc1	-7.3%	-13.4	i	.	-4.6%
Cc1ccc(NC(=O)c2nc[nH]c2C(=O)NCCN(CCNC(=O)c2[nH]cnc2C(=O)Nc2ccc(C)cc2)CCNC(=O)c2[nH]cnc2C(=O)Nc2ccc(C)cc2)cc1	?	-15.7	-16.5%	.	-0.3%
Cc1nn2c(=O)cc(COC(=O)c3ccc(NC(=O)COc4ccc(Cl)cc4)cc3)nc2s1	-22.9%	-84.3*	-4.3%	.	-17.0%
COc1ccccc1/C=C(\NC(=O)c1ccc(OC)c(OC)c1)C(=O)Nc1cccc([N+](=O)[O-])c1	-14.1%	-61.3*	i	3.3%	3.2%
COc1ccc(NS(=O)(=O)c2cccc(NC(=O)NC3CCCCC3)c2)cc1	?	-60.0*	-4.2%	-0.3%	-11.1%
COc1ccc(N(CC(=O)Nc2cccc(N(C)S(C)(=O)=O)c2)S(=O)(=O)c2ccc(C)cc2)cc1	-27.9%	-30.2	-16.0%	0.1%	-1.6%
CC(=O)Nc1ccc2sn(-c3ccccc3)c(=O)c2c1	-12.5%	?	i	.	?
COc1ccc(COc2ccccc2C(=O)NCc2ccccc2)cc1F	-28.4%	-69.2*	?	1.1%	-6.8%
O=C(c1ccc(-c2ccc([N+](=O)[O-])cc2)o1)N1CCN(S(=O)(=O)c2cccs2)CC1	-6.5%	-60.6*	-29.8%	.	-21.4%
COc1ccc(NC(=O)c2ccco2)cc1NC(=O)COc1cc(C)ccc1C(C)C	?	-79.4*	-10.6%	.	3.4%
